Screening results from PubChem.
Only some compounds are listed: those with a hit (about 1.5% of all), similar ones and a draw of the others.
PriA SSB inh: K. pneumoniae PriA-SSBct interaction inhibition | AlphaScreen SSBct-PriA binding, biotinylated peptide | inhibition, % at 33 µM | actives 0.6% (n = 430,000) | AID 1272365; in the data active means inhibition mostly above about 37%, no sharp cut-off; inactive means mostly below about 20%;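 further: plate controls were negative control peptide for no effect and reference peptide for full effect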
VHR inh abs: blocks human VHR1 dual specificity phosphatase; actives 0.52% (n = 290,000); AID 1654; recombinant VHR phosphatase, pNPP absorbance; inhibition, % at 13.3 µM; in the data active means inhibition above about 50%
Target sequence (P51452 whole entry, looked up): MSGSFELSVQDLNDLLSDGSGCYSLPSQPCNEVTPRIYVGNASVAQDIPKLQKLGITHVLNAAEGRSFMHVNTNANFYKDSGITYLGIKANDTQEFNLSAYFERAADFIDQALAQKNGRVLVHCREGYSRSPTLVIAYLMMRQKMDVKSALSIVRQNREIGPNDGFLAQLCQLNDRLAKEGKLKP
Sa RN4220 lethal: S. aureus RN4220 growth inhibition | inhibition, % (no concentration beside the values) | OD600, 16 h | AID 1259311 | actives 0.33% (n = 330,000); in the data active means inhibition above about 85%;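 further: plate controls were untreated cells for no effect and reference antibiotic for full effect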
ugtP null kill: kills S. aureus RN4220 lacking UgtP | S. aureus RN4220 ugtP deletion, OD600 growth, 16 h | growth inhibition, % (concentration not given with the values) | actives 0.54% (n = 330,000) | AID 1259309; in the data active means growth inhibition above about 68%;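 further: plate controls were untreated wells for no effect and antibiotic for full effect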
CCHF vOTU inh: CCHFV vOTU protease inhibition | Pep-AMC fluorescence | inhibition, % at 11.5 µM | actives 0.55% (n = 370,000); in the data active means inhibition above about 30%; further: 0% = vehicle wells with enzyme and 100% = no enzyme wells
* hit, by the source's call; . = not tested or not shown; + = active, no number.

SMILES | PriA SSB inh | VHR inh abs | Sa RN4220 lethal | ugtP null kill | CCHF vOTU inh
C[C@](O)(CNC(=O)c1ccsc1)c1cc2ccccc2s1 | -9 | . | . | . | .
O=C(NC1CCCC1)C1CCCN(C(=O)Nc2ccccc2)C1 (centres undefined) | -4 | 4 | 3 | 4 | 0
O=c1oc2ccccc2c2c1SC(C(F)(F)F)C2 (centres undefined) | -27 | 56* | 5 | 6 | -130
Cc1ccc(Nc2nc(CSc3nnc(-c4ccncc4)n3C)cs2)cc1 | 5 | 58* | 6 | -1 | -12
COc1cccc(-c2nc(=S)c3c(n2Cc2ccco2)CCCC3)c1 | 5 | 0 | -3 | 85* | 12
Cc1nc(N2CCN(C)CC2)c2c(C)c(C(=O)Nc3ccc(F)cc3)sc2n1 | -17 | 55* | -15 | -3 | 15
CCCCCCCCOC(=O)c1c(CSC(=N)N)n(C)c2cc(Br)c(OC(C)=O)cc12 | 2 | -4 | 100* | 101* | 27
Cc1ccc(C)c(-c2ccc(=O)n(Cc3cccc(Br)c3)n2)c1 | -7 | 53* | 1 | 8 | 1
CC(=O)c1ccc(NC(=O)c2ccc([N+](=O)[O-])o2)cc1 | -27 | 39 | 26 | 66 | 1
COc1cc(/C=C/CN2CCC(CO)(CC3CCCCO3)CC2)ccc1O (centres undefined) | -15 | 51* | 1 | 15 | 2
COc1ccccc1OCCCn1c(C)nc2ccccc21 | 2 | . | . | . | .
COC(=O)CS[C@H]1CCN(S(=O)(=O)c2ccccc2F)C1 | -2 | . | . | . | .
Nc1c(C(=O)O)ccc2c1C(=O)c1ccccc1C2=O | 22 | 9 | 29 | 11 | -1
COc1ccc(OC)c(Nc2nc(CC(=O)NCCc3c[nH]c4ccccc34)cs2)c1 | 16* | . | . | . | .
COc1cc(/C=N/NC(=O)CC#N)ccc1OCc1ccccc1 | + | . | . | . | .
OCC1(CC2CCCCO2)CCN(C/C=C/c2ccccc2)CC1 (centres undefined) | -8 | -4 | 4 | 2 | -6
O=[N+]([O-])c1nn(-c2ccccc2)n(O)c1=NC1CCN(Cc2ccccc2)CC1 | -5 | 17 | 29 | 12 | -5
CC(C)=NNc1ncnc2nc[nH]c12 | 50* | . | . | . | 2
O=C(Nc1ccc2sccc2c1)c1ccc([N+](=O)[O-])s1 | 46* | . | . | . | .
O=[N+]([O-])c1nn(-c2ccccc2)n(O)c1=NC1CCCCCC1 | 64* | . | . | . | .
CC(C)(C)N/N=C1\CC(c2ccccc2)Oc2ccccc21 (centres undefined) | . | 5 | . | . | -7
CCCC(CCC)=NNc1ccc(S(=O)(=O)Nc2ccccc2OC)cc1[N+](=O)[O-] | 41* | -7 | -5 | -11 | -1
O=C(NCc1ccc2c(c1)OCO2)c1nnn(Cc2ccccc2F)c1-c1ccncc1 | -6 | . | . | . | .
Cc1ccc(-n2ncc(C(=O)NCC3CCN(C4CCCC4)C3)c2C2CCN(C(=O)OC(C)(C)C)CC2)cc1C (centres undefined) | 14 | 58* | 1 | 3 | 6
O=C(NCCCn1ccnc1)C(=O)NCC1OCCN1S(=O)(=O)c1ccc([N+](=O)[O-])cc1 (centres undefined) | 80* | . | . | . | .
SMILES | PriA SSB inh | VHR inh abs | Sa RN4220 lethal | ugtP null kill | CCHF vOTU inh
CC1CN(c2nc3ccccc3cc2-c2ccccc2)CC(C)O1 (centres undefined) | -55 | 16 | -7 | 91* | 10
CCOC(=O)C1Oc2ccccc2C(c2ccc(OC)cc2)=C1C(=O)OC (centres undefined) | 3 | . | 4 | 34 | 12
O=C(N=C1SC2CS(=O)(=O)CC2N1c1ccc(Br)cc1F)C1CC1 (centres undefined) | 1 | 34 | 3 | 0 | 1
Cc1ccc(-n2c(Cc3cccs3)nnc2SCC(=O)Nc2ccc3c(c2)OCO3)cc1 | 62* | . | . | . | .
Cc1ccc(NC(=S)NN=Cc2ccc([N+](=O)[O-])s2)cc1 | 62* | . | 46 | 72 | .
Cc1ccc(N2CC(C(=O)NC3CC3)CC2=O)cc1 (centres undefined) | 1 | 53* | 8 | 9 | -8
COc1ccc(OC)c2sc(N(CCCn3ccnc3)C(=O)c3ccco3)nc12 | 59* | . | . | . | .
Cn1c2c(c(=O)n(C)c1=O)[C@@]1(C(=O)Nc3ccccc31)C(C#N)=C(N)O2 | -1 | 18 | 87* | 29 | 22
Cc1cc(C)c(N)c(Br)n1 | 5 | . | . | . | .
CCCC(C(=O)NCC1CCCO1)N(C(=O)CNS(=O)(=O)c1ccccc1)c1ccc(F)cc1 (centres undefined) | -7 | 58* | 3 | 4 | 10
CCN1CCN(C(=S)c2ccc(O)cc2)CC1 | -26 | 47 | 0 | 3 | 10
O=C(Cn1ncc2c([nH]c3ccccc32)c1=O)N1CCN(c2ccc(F)cc2)CC1 | -9 | 51* | 4 | 0 | 7
CCCSc1cc(N2CCN(C)CC2)nc(-c2ccc(OC)cc2)n1 | 18 | 10 | -8 | 100* | 3
O=S1(=O)N=C(NN=Cc2ccccn2)c2ccccc21 | 82* | . | -1 | 4 | .
Cc1ccc(NC(=O)NCCn2ccnc2-c2ncccn2)cc1C | 97* | . | . | . | .
Cc1c(NC(=O)c2c[nH]c(=O)n(Cc3ccc4c(c3)OCO4)c2=O)c(=O)n(-c2ccccc2)n1C | -1 | . | . | . | .
O=C(CSC1CCCC1)N1CCN(c2cc(C(F)(F)F)ncn2)CC1 | 1 | . | . | . | .
Nc1nonc1-n1nnc(C(=O)NN=Cc2cc(Br)ccc2O)c1CNc1ccccc1 | 5 | . | . | . | .
O=C(NCc1ccccc1F)c1ccc(S(=O)(=O)Nc2cccc(C(F)(F)F)c2)cc1 | -16 | -3 | 6 | -16 | 20
C/C(=N\NC(=O)CN1CCCCC1)c1ccccc1O | . | 53* | . | . | -10
CSc1ccc(Cl)c(C(=O)NCCOc2cc(C)ccc2C(C)C)c1 | -51 | 19 | 97* | 99* | -9
CN(C)c1ccc(/C=N\Nc2nc(-c3cc4ccccc4oc3=O)cs2)cc1 | -3 | . | . | . | .
O=C(NCCC(CCO)c1ccccc1)C(=O)Nc1ccc(F)c(F)c1 (centres undefined) | -15 | . | . | . | .
O=C(CN1CCN(Cc2nc3ccccc3[nH]2)CC1)Nc1ccccc1 | -9 | . | . | . | .
CCOc1cccc2sc(N(CCCN(C)C)C(=O)c3ccc(S(=O)(=O)N(CC)Cc4ccccc4)cc3)nc12 | 29 | 8 | 0 | -23 | 0
SMILES | PriA SSB inh | VHR inh abs | Sa RN4220 lethal | ugtP null kill | CCHF vOTU inh
Cc1ccc(OCC(=O)N2C3CCC2CC(S(=O)(=O)c2ccccc2)C3)cc1 (centres undefined) | 79* | . | . | . | .
Cc1ccc(Nc2nc(Nc3cccc(F)c3)nc(N3CCCC3)n2)cc1C | 8 | . | . | . | .
Cn1nc(-c2ccc(Cl)cc2)nc2c(=O)n(C)c(=O)nc1-2 | . | 34 | 100* | 100* | .
c1ccc(-c2onc(-c3ccco3)c2-c2ccc3[nH]ccc3c2)cc1 | 21 | 17 | -31 | 85* | 12
COc1ccc(N2CC(C(=O)N[C@@H](C)C(=O)NC3CCCCC3)CC2=O)cc1 (some centres undefined) | 0 | 9 | 2 | 6 | 3
O=C(Cc1cccc2ccccc12)NC1CCCC(OC(=O)Nc2ccccc2)C1 (centres undefined) | -10 | . | . | . | .
Nc1cccc(Nc2ccccc2)c1 | 11 | 38 | 9 | -12 | 9
COc1cc2c(cc1OC)C(c1cccc(F)c1)CC(=O)N2 (centres undefined) | 6 | 51* | . | . | 8
OCCCNC(=S)Nc1ccc2nc(-c3ccccn3)c(-c3ccccn3)nc2c1 | 72* | 40 | 5 | 1 | -30
CC1CCN(CC(O)Cn2c3c(c4cccc(Cl)c42)CCCC3)CC1 (centres undefined) | 8 | . | . | . | .
CCOC(=O)N1CCN(c2cc(C)c(C(C)=O)cc2F)CC1 | -9 | -5 | 9 | -5 | 2
